Results: PubChem BioAssay AID624418 (National Center for Advancing Translational Sciences (NCATS), 2012)
In all, about 410,000 compounds went through this assay and about 530 (0.13%) were called active. Inconclusive results (about 5%) are left out. The sample as a whole holds a higher share of actives than the screen did. Values without a mark were called inactive. Calls follow the shape of the dose curve; as a rule, active = well fitted inhibition curve with a large enough effect; inconclusive = small, poorly fitted or top-dose-only effect, or another doubt; inactive = no such curve, though single readings can be large or run the other way.

Test: qHTS of GLP-1 Receptor Inverse Agonists: Cytotox Screen;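 also: loss of luciferase light is scored as toxicity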
Conditions: HEK293 cAMP-luciferase reporter cells, luminescence, 24 h; series mostly up to 38.3 µM; activity change, negative = inhibition: at the top concentration
Procedure, shortened: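 Seeding density was 200 cells/uL; after overnight-length (12 h) culture, 23 nL compounds went on for 24 h at 37 °C. Readout used a luciferase detection reagent, luminescence taken after 12 min at room temperature.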
% is scaled to controls: 0 for no effect and ±100 for the full control effect; potency is read from the fitted curve at half-maximal effect.

| SMILES | activity change, negative = inhibition [%] | Potency |
| --- | --- | --- |
| CCc1ccc(NC(=O)c2cc(S(=O)(=O)N3CCCC(C)C3)cn2C)cc1 (centres undefined) | -16.5 |  |
| CCOC(=O)Cn1c(=O)n(C2CCCCC2)c2nc(-c3cccc(OC)c3)nc(C(N)=O)c21 | 1.53 |  |
| CC(C)(C)OC(=O)N1CCC(c2c(C(=O)N3CCN(c4cccc(Cl)c4)CC3)cnn2-c2cccc(Cl)c2)CC1 | 1.54 |  |
| Cc1cn(C)c(CC(=O)NCc2ccc(Cl)cc2)c1C(=O)O | -7.39 |  |
| CCOc1ccc(C(NC(=O)c2cc(OC)c(OC)c(OC)c2)c2cc(Cl)c3cccnc3c2O)cc1 (centres undefined) | -29 |  |
| CCn1cc(C(=O)NCc2ccc(C)cc2)c(=O)c2cc(S(=O)(=O)N3CCc4ccccc4C3)ccc21 | -11.4 |  |
| Cc1ccc(CNC(=O)CCc2c(C)nc3c(c(C)nn3-c3ccccc3)c2C)cc1 | 12.6 |  |
| O=C(c1ccc(C(F)(F)F)cc1)N1CCC(c2nc(-c3ccc(S(=O)(=O)N4CCCC4)cc3)no2)CC1 | -10.9 |  |
| CCN(CCCNC(=O)c1c(C)oc2ncn(CC(C)C)c(=O)c12)Cc1ccccc1 | 1.92 |  |
| Cc1ccc(Nc2nnc(-c3ccc(C)c(S(=O)(=O)N4CCCCC4)c3)c3ccccc23)cc1 | 10.8 |  |
| CN(Cc1ccccc1)C(=O)c1cn(C)c2ccc(S(=O)(=O)N(C)C3CCCCC3)cc2c1=O | 3.25 |  |
| Cc1cccc(CSc2nc3ccncc3n2CC(=O)N(C)C2CCCCC2)c1 | 0.871 |  |
| CCNC(=O)CC1C(=O)N(c2ccc(F)cc2)C(=O)N1Cc1ccc(C)cc1 (centres undefined) | -12.9 |  |
| CNc1ccc(-c2nc(-c3ccco3)no2)cc1[N+](=O)[O-] | 2.51 |  |
| Cc1nc2c(-c3ccccc3)c(C)nn2c(C)c1CCC(=O)NCCc1ccccc1 | 2.89 |  |
| Cc1ccc(NC(=O)Cn2c(=O)n(-c3ccccc3)c(=O)c3c4c(sc32)CCCC4)cc1 | -4.75 |  |
| CCCN(CCC)CCCNC(=O)Cn1ncc2c3ccccc3n(Cc3ccccc3)c2c1=O | -1.81 |  |
| Clc1cccc(-n2ncc3c(NCCc4ccccc4)ncnc32)c1 | -12.3 |  |
| Cc1cc2c(cc1S(=O)(=O)CCC(=O)Nc1ccc(OC(F)(F)F)cc1)OCC(=O)N2 | -12.7 |  |
| Cc1cc(C)cc(NS(=O)(=O)c2ccc3[nH]cc(C(=O)N4CCCCC4)c(=O)c3c2)c1 | -4.69 |  |

| SMILES | activity change, negative = inhibition [%] | Potency |
| --- | --- | --- |
| CCOC(=O)c1cc(-c2ccc(OC)c(S(=O)(=O)Nc3ccc(OC)cc3OC)c2)on1 | 2.54 |  |
| Cc1cccc(NC(=O)N2CCN(C)c3ncccc32)c1C | 0.303 |  |
| COc1cccc(Cn2c(SCc3ccc(C(=O)N4CCC(C)CC4)cc3)nc3ccncc32)c1 | -1.45 |  |
| CC(CNC(=O)c1nnc(Cc2cccc(F)c2)o1)c1ccccc1 (centres undefined) | 0.552 |  |
| CC1(C(=O)N/N=C/c2cc3c(cc2Br)OCO3)CC1(Br)Br (centres undefined) | 5.99 |  |
| COc1ccc(CCNCc2c(C(=O)O)c(C)n(Cc3cccc(C)c3)c2C)cc1OC | -1.48 |  |
| CC(=O)N1CCc2cc(S(=O)(=O)NC(Cc3ccccc3)C(=O)NCc3ccc(C)cc3)ccc21 (centres undefined) | -0.157 |  |
| Cc1ccc2oc3c(c(=O)c2c1)C(c1ccc([N+](=O)[O-])cc1)N(CCCN1CCOCC1)C3=O (centres undefined) | 3.33 |  |
| Cc1cn(C)c(CC(=O)NCc2ccccc2)c1C(=O)O | 5.49 |  |
| O=C(NCCc1ccc(Cl)cc1)c1ccc2c(c1)N(Cc1ccc(F)cc1)C(=O)CS2 | -10.6 |  |
| CC(C)Oc1c(Br)cc(Br)cc1/C=N/NC(N)=S |  | 2.51 µM (active) |
| CCOc1ccc(N2CC(c3nc4ccccc4n3CCOc3ccc(OC)cc3)CC2=O)cc1 (centres undefined) | -12 |  |
| COc1ccc(N(CC(=O)NCCc2ccc(Cl)cc2)S(=O)(=O)c2c(C)nn(C)c2C)cc1 | -6.46 |  |
| O=C1/C(=C\c2ccc([N+](=O)[O-])cc2)CS(=O)(=O)C/C1=C/c1ccc([N+](=O)[O-])cc1 |  | 3.16 µM (active) |
| COc1cc(/C=C/C(=O)N2CCc3ccccc3C2)cc(OC)c1OC | 3.72 |  |
| CSc1oc(-c2cccs2)nc1S(=O)(=O)c1ccc(Br)cc1 | 27.9 |  |
| Cc1cc(C)cc(NC(=O)CCS(=O)(=O)c2cc3c4c(c2)CCN4C(=O)CC3)c1 | 1.12 |  |
| Cc1ccc(S(=O)(=O)NCc2nc3nc(C)cc(C)n3n2)cc1 | 2.32 |  |
| COc1ccc(NC(=O)CCCc2nnc3n(CCC(C)C)c(=O)c4sccc4n23)c(OC)c1 | 5.32 |  |
| CCCCn1cc(S(=O)(=O)c2ccc(OCC)cc2)c(=O)c2cc(OC)c(OC)cc21 | -4.49 |  |

| SMILES | activity change, negative = inhibition [%] | Potency |
| --- | --- | --- |
| CCOc1cc(C(=O)NCCc2csc3nc(-c4ccc(C)cc4)nn23)cc(OCC)c1OCC | 7.6 |  |
| CCOC(=O)c1[nH]c(C)c(CCC(=O)NCc2ccccc2C)c1C | 2.99 |  |
| COc1ccc2c(c1)c(N1CCCC1=O)c(C(=O)Nc1ccccc1C(F)(F)F)n2C | -1.4 |  |
| COc1cccc(NC(=O)CSc2cc(=O)n(C)c3ccc(Cl)cc23)c1 | 1.69 |  |
| CCC1CCCCN1S(=O)(=O)c1ccc(NC(=O)c2cc(=O)c3ccccc3o2)cc1 (centres undefined) | 2.36 |  |
| CCN(CC)S(=O)(=O)c1ccc(C(=O)N=c2sc3cccc(OC)c3n2C)cc1 | 5.63 |  |
| CCOc1ccc(NC(=O)C2CCN(S(=O)(=O)c3cc(-c4noc(C)n4)ccc3C)CC2)cc1 | -6.45 |  |
| COc1ccccc1NC(=O)c1cc(C2CC2)nc2c1c(C)nn2-c1ccc(C)cc1 | -5.07 |  |
| CCCCN1CC(c2nc3ccccc3n2CCCCOc2ccc(C)cc2C)CC1=O (centres undefined) | -18.1 |  |
| Cc1csc(NC(=S)Nc2cccc(Cl)c2)n1 |  | 0.891 µM (active) |
| COc1ccc(NC(=O)C(c2ccccc2)N2Cc3ccccc3C2=O)cc1 (centres undefined) | 3.88 |  |
| O=C(c1cccs1)c1cn(CCOc2ccc(Cl)cc2)c2ccccc12 | 0.0889 |  |
| COc1cc(/C=C2/SC(=S)N(Cc3ccccc3)C2=O)cc(OC)c1O |  | 10 µM (active) |
| CC(C)CC(=O)NCC(c1ccc2c(c1)OCO2)N1CCN(c2ccc(F)cc2)CC1 (centres undefined) | 0.505 |  |
| CCCN(C(=O)Cn1cc(S(=O)(=O)N2CCN(c3ccccc3F)CC2)c2ccccc2c1=O)c1cccc(C)c1 | -2.03 |  |
| CCOc1ccc(-c2nonc2NC(=O)c2oc3ccc(CC)cc3c2C)cc1 | -6.03 |  |
| O=C(NC1CCN(Cc2ccccc2)CC1)c1ccc(Cn2c(=O)c3ccccc3n(Cc3cccc(F)c3)c2=O)cc1 | 10.6 |  |
| O=C(NCc1ccccc1Cl)c1cccn1-c1nnc(N2CCCCC2)s1 | -1.65 |  |
| CCOc1ccc(C(=O)Nc2ccc3nc4c(c(Nc5ccccc5OC)c3c2)CCCC4)cc1 | -22.1 |  |
